# Experimental data as given in the supplement of paper PMC6555819.
# Tested on: PPARg:RXRa 30nM:10nM, anti-RXR (NR concentration 30 nM, RXRa partner concentration 10 nM)
# Test: PBM binding z-score (relative to random genomic background probes); higher = stronger binding; sequences stand for … in GC…GCGATTGACAGCGTAGAATGAAGG
# How it was run: (§1)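 Ligand-free nuclear receptor dimers were applied to custom Agilent 4×180K protein-binding microarrays whose double-stranded probes carried direct-repeat seeds, single-nucleotide variants, half-site ablations and random human genomic background sequences in 34-nt variable regions. Incubation lasted 1 h. Binding z-scores were computed against the random background probes from regression-normalized fluorescence.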
row,Sequence,PBM binding z-score
1,CCTACTGGGCAAAAGGTCATTGATTCCAATGCTC,9.17
2,CAGCCTAGATCAGGGCCAGTATAGGAGGAACGTT,-0.386
3,ACTAGTTGGTCAGCTGAGGTCACACAGAATTCGG,0.831
4,GCAGACAGGTTAAACGCAGGTAACTCAGGGTGGC,-0.592
5,TCATATGGGTAATACAGGTGAAAGTCGGCATCTA,2.8
6,GCAGACAGGTAAAACGCAGGTAACTCAGGGTGGC,-0.834
7,CGTCAAAGTTCAATGTAACGTAACAGAAAGCAGC,1.83
8,GGTACGAGGGCAAGTTGATAGCAGAGTTTGATGG,-0.104
9,TAGCCCAGGTCATTCAGGGGCCAGTATAGAAAGC,0.688
10,AGAATGCGGTTATTAAGATCAGGGAATTGCGGTC,-0.149
11,GCTTACGAGTCAAAGGTTATAGCATGAATAGAAT,4.17
12,GCAGACAGGTGAGACGCAGGTAACTCAGGGTGGC,-0.758
13,CCTACTGGGCTAAAAAGGTCATTGATGCCGATAA,1.21
14,CAGCCTAGGTCAGGGCCAGTCTAGGAGGAACGTT,-0.591
15,CCGACTGAGGCAAAGGTTACCATACTCAGTACGA,4.81
16,GATACAGGGTCAAAGCCAGAGTACGCGTATTGAT,2.26
17,ATACCAAGGTGATCGTGAGGTCGGTGATACTAAC,-0.123
18,CCGCCTGGGGCAAGGTTACCATAACGCACAGCCA,-0.339
19,CCAGACAGGTGAGAAGGTAACTGAGCCTCGATTA,-0.11
20,CGAACTAGGACATTGACAGGACAGTGAATAGTAA,0.384

row,Sequence,PBM binding z-score
1,CAGACTAGGTCACAGAGGTCAAAGTCCGTGCGTA,5.05
2,GCGACTGGGGCATCAGTAGGTTACCATAACTTAA,0.0376
3,CCTGCTAGGTCAAGGTCAGCTAATCTACAGTATG,1.39
4,CCGACTGGGGCAGAGAGGTTACCATACCATCCGG,-0.221
5,TCTTGTAGATCAACAGGTGGTTAAGAAAGATCGA,2.58
6,CCTATTGGGCCAAAGGTCATTGATTCCAATGCTC,10.5
7,CCTGCTAGGTCATGGTCAGCTCATCTACAGTATG,0.448
8,TCAAGCAGGCCAGAGGGTCACTCAAGAGGTACGG,2.51
9,ACAGACAGGTGATCAAGGTAACTCAGGCTATCAT,-0.141
10,CCCGAAAGGTCGGTTGAGGTGAGTATACGGATAA,0.00163
11,TATACAGGGTCAATGGCCAGAGTACGAATGTCGA,2.12
12,CCTACTGGGCTAAAGGTCATTGATTCCAATGCTC,9.13
13,CCTGCTAGGTCCTGGTCAGCTAATCTACAGTATG,-0.574
14,TCTGCTAGGTCAGTAGGTCAGCTAACGAGCTGCC,2.51
15,TCTTGTAGATCAGCAGATTAAGAAAGCTGGCCAA,2.75
16,GCTTACGGATCAAAGGTTATAGCATGAATAGAAT,4.61
17,ACTCGGAGGACAAAGGGCAGAGCTACGCCAGTGA,2.2
18,GGAACGAGAGCATTCGAGTTGATAGCATGGCGAT,-0.607
19,GCTTGTAGATCATGGTTAAGAAAGACTAAGCTAA,-0.126
20,CGAACTCGGTCAAGGACAGTGAATCTCCGCACGC,-0.54

# Tested on: PPARg:RXRa 90nM:30nM, anti-RXR (NR concentration 90 nM, RXRa partner concentration 30 nM)
# Test: as above
# How it was run: as §1
row,Sequence,PBM binding z-score
1,CCTACTGGGCAAAAGGTCATTGATTCCAATGCTC,9.67
2,CAGCCTAGATCAGGGCCAGTATAGGAGGAACGTT,-0.789
3,ACTAGTTGGTCAGCTGAGGTCACACAGAATTCGG,1.73
4,GCAGACAGGTTAAACGCAGGTAACTCAGGGTGGC,-0.245
5,TCATATGGGTAATACAGGTGAAAGTCGGCATCTA,2.4
6,GCAGACAGGTAAAACGCAGGTAACTCAGGGTGGC,-0.835
7,CGTCAAAGTTCAATGTAACGTAACAGAAAGCAGC,3.34
8,GGTACGAGGGCAAGTTGATAGCAGAGTTTGATGG,0.235
9,TAGCCCAGGTCATTCAGGGGCCAGTATAGAAAGC,1.57
10,AGAATGCGGTTATTAAGATCAGGGAATTGCGGTC,-0.182
11,GCTTACGAGTCAAAGGTTATAGCATGAATAGAAT,6.28
12,GCAGACAGGTGAGACGCAGGTAACTCAGGGTGGC,-0.532
13,CCTACTGGGCTAAAAAGGTCATTGATGCCGATAA,2.6
14,CAGCCTAGGTCAGGGCCAGTCTAGGAGGAACGTT,0.125
15,CCGACTGAGGCAAAGGTTACCATACTCAGTACGA,6.88
16,GATACAGGGTCAAAGCCAGAGTACGCGTATTGAT,4.25
17,ATACCAAGGTGATCGTGAGGTCGGTGATACTAAC,-0.222
18,CCGCCTGGGGCAAGGTTACCATAACGCACAGCCA,0.253
19,CCAGACAGGTGAGAAGGTAACTGAGCCTCGATTA,0.193
20,CGAACTAGGACATTGACAGGACAGTGAATAGTAA,0.344

row,Sequence,PBM binding z-score
1,CAGACTAGGTCACAGAGGTCAAAGTCCGTGCGTA,7.36
2,GCGACTGGGGCATCAGTAGGTTACCATAACTTAA,0.86
3,CCTGCTAGGTCAAGGTCAGCTAATCTACAGTATG,3.47
4,CCGACTGGGGCAGAGAGGTTACCATACCATCCGG,0.899
5,TCTTGTAGATCAACAGGTGGTTAAGAAAGATCGA,1.8
6,CCTATTGGGCCAAAGGTCATTGATTCCAATGCTC,12.1
7,CCTGCTAGGTCATGGTCAGCTCATCTACAGTATG,1.72
8,TCAAGCAGGCCAGAGGGTCACTCAAGAGGTACGG,2.67
9,ACAGACAGGTGATCAAGGTAACTCAGGCTATCAT,-0.12
10,CCCGAAAGGTCGGTTGAGGTGAGTATACGGATAA,0.671
11,TATACAGGGTCAATGGCCAGAGTACGAATGTCGA,3.87
12,CCTACTGGGCTAAAGGTCATTGATTCCAATGCTC,10.4
13,CCTGCTAGGTCCTGGTCAGCTAATCTACAGTATG,-0.403
14,TCTGCTAGGTCAGTAGGTCAGCTAACGAGCTGCC,4.29
15,TCTTGTAGATCAGCAGATTAAGAAAGCTGGCCAA,1.92
16,GCTTACGGATCAAAGGTTATAGCATGAATAGAAT,7.07
17,ACTCGGAGGACAAAGGGCAGAGCTACGCCAGTGA,4.28
18,GGAACGAGAGCATTCGAGTTGATAGCATGGCGAT,-0.728
19,GCTTGTAGATCATGGTTAAGAAAGACTAAGCTAA,-0.187
20,CGAACTCGGTCAAGGACAGTGAATCTCCGCACGC,-0.129
